# Test results published in the supplement of paper PMC7866885, “A novel bicyclic 2,4-diaminopyrimidine inhibitor of Streptococcus suis dihydrofolate reductase” (PeerJ, 2021).
# ± gives the standard deviation.
# What was measured:
# Streptococcus suis HE06 = test: percent growth relative to DMSO control; higher = less growth inhibition; details: 10 µM; incubation time 18 h
# Experimental: (§1)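 CLSI broth microdilution: 5x10^4 CFU of Streptococcus suis (strain P1/7 or HE06) incubated with 10 µM Pathogen Box compound in cation-adjusted Mueller Hinton broth, 37 °C, 5% CO2, 18 h. Growth read as OD600 and expressed as percent of the DMSO-treated control (100%); mean ± SD of three independent experiments.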
# Streptococcus suis P1/7 = test: as above; details: 10 µM; incubation time 18 h
# Experimental: as §1
Compound,percent growth (Streptococcus suis HE06) [%],percent growth (Streptococcus suis P1/7) [%]
CS(=O)(=O)Cc1nc2ccccc2oc1=O,67.6 ± 7.5,88.2 ± 53
Cc1ccc2[nH]c(C3CCCNC3)c(-c3ccncc3)c2c1 (stereo not given),108 ± 31,89.8 ± 7.2
Cc1cc2nc(NC(=O)C(C)(C)C)nc(Cl)c2n1Cc1ccc(Cl)cc1,115 ± 19,109 ± 58
FC(F)(F)c1nnc2ccc(Cl)nn12,74.8 ± 22,85 ± 18
CC(C)(C)c1cnc(NC(=O)c2ccccc2O)s1,19.7 ± 28,1.61 ± 1.4
Cc1cc(C)n(-c2ccc(NC(=O)C3CCN(Cc4cnc(C)s4)CC3)cc2)n1,95.3 ± 24,65.6 ± 19
CC(C)(C(=O)Nc1ccc(F)cc1)n1cc(-c2ccccc2F)cn1,106 ± 22,
CS(=O)(=O)N1CCC(CCn2nc(Cc3cccc4ccccc34)c3c(N)ncnc32)CC1,90.3 ± 15,100 ± 38
Cn1ncc2c(N3CCOCC3)nc(NCCc3c[nH]c4ccccc34)nc21,76.5 ± 10,78.8 ± 17
CCS(=O)(=O)N(Cc1ccco1)Cc1cc2ccc(C)cc2nc1O,90.6 ± 1.9,77.1 ± 19
NC(CC(=O)c1ccc(Cl)cc1Cl)C(Cl)(Cl)Cl (stereo not given),58.8 ± 39,23.2 ± 36
Cc1cc(C(=O)Nc2cnn(Cc3ccc(Cl)cc3Cl)c2)no1,94.2 ± 5.5,97.5 ± 11
COc1cc(C(F)(F)F)nc2ccc(C)c(N)c12,101 ± 4.2,
CN1CCN(S(=O)(=O)c2ccc(-c3ccc4c(Nc5ncc(Cl)cn5)ccnc4c3)cc2)CC1,92.2 ± 8.5,103 ± 47
c1ccc(C[C@@H]2CN(c3nccc(Oc4ccc(-n5ccnc5)cc4)n3)CCN2)cc1,93.3 ± 12,90.5 ± 21
O=C(NCCc1ccccc1)c1cc(-c2cccnc2)cnc1NCC1CC1,88.2 ± 20,59.7 ± 23
COc1ccc2nc(C)cc(OCC(=O)NCc3ccccc3)c2c1,91.7 ± 11,75.5 ± 9.7
O=S(=O)(c1ccc(Cl)cc1)N1CCN(C(=S)NCc2ccco2)CC1,93.7 ± 22,92.6 ± 17
CNc1nnc(Sc2cnn(-c3ccccc3)c(=O)c2Cl)s1,81.9 ± 1.8,
CCC(NC(=O)c1ccccc1NC(=O)c1ccc(C)cc1)C(=O)OC (stereo not given),92 ± 4.7,78.1 ± 18
Brc1c(-c2ccc3c(c2)OCO3)nc2ncccn12,95.7 ± 6.9,85.8 ± 20
Cc1ccc(NC(=O)c2cc(S(=O)(=O)NC(C)(C)C)ccc2C)nc1,207 ± 200,75.6 ± 20
CCOC(=O)c1c(NC(=O)c2c(F)c(F)c(F)c(F)c2F)sc(C(N)=O)c1C,91.9 ± 6,
CC(C(=O)Nc1ccc2oc(-c3ccncc3)nc2c1)c1ccccc1 (stereo not given),81.1 ± 11,95.8 ± 45

Compound,percent growth (Streptococcus suis HE06) [%],percent growth (Streptococcus suis P1/7) [%]
COc1ccccc1CNC(=O)c1cc(C2CC2)nc2c1cnn2C(C)C,81.6 ± 10,83.8 ± 45
COc1ccc(Cn2cnc3c(-c4ccco4)nc(Cl)nc32)cc1,88.5 ± 13,102 ± 42
CNC(=O)c1nn(C)c2c1C(C)(C)Cc1cnc(Nc3ccc(N4CCN(C)CC4)cc3)nc1-2,88.7 ± 21,92.6 ± 19
Cc1cc(C)c2cc(C(=O)NC3CCCCCCC3)[nH]c2c1,90.5 ± 14,90.1 ± 32
COc1cccc(-c2nc3c(N4CCCC4)cccc3n2CC2CCCN2)n1 (stereo not given),84.4 ± 7,58.2 ± 19
Cc1[nH]c2ccccc2c1C(c1cccs1)N1CCN(C)CC1 (stereo not given),49 ± 25,86.1 ± 38
O=[N+]([O-])c1cn2c(n1)OC[C@@H](OCc1ccc(OC(F)(F)F)cc1)C2,110 ± 13,90 ± 13
COc1cccc(NC(=O)c2c(NC(=O)c3cccnc3)sc3c2CCC3)c1,98.2 ± 24,
CCn1ncc2c(NC3CCOCC3)c(CNC(=O)c3ccnn3C)c(C)nc21,109 ± 24,85.7 ± 26
CCc1nc2ccc(Cl)cn2c1C(=O)NCc1ccc(N2CCC(c3ccc(OC(F)(F)F)cc3)CC2)cc1,89.9 ± 15,111 ± 65
CNC(=O)C1Cc2c([nH]c3cc(Cl)ccc23)C2(CCN(CCc3ccccc3)CC2)N1 (stereo not given),95.5 ± 23,77.4 ± 9
N#Cc1nc(-c2ccccc2F)oc1NCCc1ccccc1,113 ± 30,98.7 ± 25
CCCCOC(=O)Nc1cc2nc(C3CCCCC3)[nH]c2cc1N1CCCC1,29.6 ± 40,
N#CCN(CCCCN1CCN(c2ccc(F)cc2)CC1)C(=O)OCc1ccccc1,93.7 ± 14,75.8 ± 19
O=C(Nc1nc(-c2ccccn2)cs1)C1CC1c1ccccc1F (stereo not given),-0.0889 ± 1.4,2.29 ± 3.7
Clc1ccc(-n2cc(COc3ccnc4ccccc34)nn2)cc1,84.2 ± 6,77.9 ± 13
O=C(CCC1CCCCC1)Nc1cccc(-c2nnc(-c3ccco3)o2)c1,93.8 ± 3.7,111 ± 46
CCN(CC)S(=O)(=O)c1ccc(C(=O)Nc2cc(C)nn2-c2nc(C)c(C)c(=O)[nH]2)cc1,0.274 ± 0.47,3.31 ± 3.3
FC(F)(F)c1ccc(N(c2cccnc2)C2CCN(c3ccc(C(F)(F)F)cn3)CC2)cc1,67.9 ± 13,61.4 ± 12
CN1CCN(c2nccc3[nH]c(-c4cccc(F)c4)cc23)CC1,97.4 ± 6.1,96 ± 26
Cn1c(=O)c2c(S(C)(=O)=O)snc2n(C)c1=O,40.1 ± 32,93 ± 120
Clc1ccc(CCNc2cc(-c3ccccc3)nc3ncnn23)cc1,79.8 ± 10,81.5 ± 18
Cc1cc(Cl)ccc1NC(=O)CCc1ccc(S(=O)(=O)NCC(C)C)cc1,87.8 ± 9.9,95.4 ± 17
COc1cc2ncnc(NC3CCN(Cc4ccccc4)CC3)c2cc1OC,103 ± 27,122 ± 11
